Screening data deposited in PubChem BioAssay by The Scripps Research Institute Molecular Screening Center.
An excerpt weighted towards active compounds, which were near 4.1% of everything screened.
hgDAF12 agonist: hgDAF-12 agonism, primary luciferase screen | HEK293 GAL4-hgDAF12 UAS-luciferase reporter, agonist luminescence; normalized to butyrate control | activation, % at 6.8 µM | 370,000 tested, 1.8% active | AID 687014;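 active means activation above a cutoff set at the mean of all screened compounds plus 3 SD, cut at about 10% in these data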;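 further: 0% = DMSO wells and 100% = sodium butyrate wells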
hcDAF-12 act: activates DAF-12 receptor from parasite H. contortus | AID 652067 | 370,000 tested, 1.4% active | HEK293 hcDAF-12 lit1-tk-luc reporter, luminescence; 0% DMSO, 100% Δ7-dafachronic acid | activation, % at 6.8 µM;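 active means activation above the mean of all tested compounds plus 3 SD, cut at about 5.5% in these data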;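 further: 100% = response to 3 µM Δ7-dafachronic acid high control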
DAX1 inh-1: inhibitors of human orphan nuclear receptor DAX1 (NR0B1). AID 504766. P51843. 340,000 tested, 0.99% active. HEK293 Gal4-DAX1 luciferase reporter, luminescence. inhibition, % at 6.75 µM;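 active means inhibition above the mean over all tested compounds plus 3 SD, cut at about 4.2% in these data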;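 further: 0% = DAX1-transfected cells with DMSO and 100% = empty-vector control cells with DMSO; inhibition shows as a rise in luminescence from relieved DAX1 repression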
ssDAF12 agonist: S. stercoralis DAF-12 activation, primary screen; HEK293 ssDAF-12/GRIP1 lit1-tk-luc reporter, luminescence; % of 3 µM dafachronic acid response; 370,000 tested, 1% active; activation, % at 6.8 µM;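 active means activation above the mean over all tested compounds plus 3 SD, cut at about 0.9% in these data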;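 further: 0% = DMSO-only wells and 100% = 3 µM delta7-dafachronic acid wells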
DAX1 inh-2: blocks DAX1 repression of SF-1 activated StAR promoter; 370,000 tested, 1.1% active; inhibition, % at 6.8 µM; HEK293T StAR-luciferase reporter, SF-1/DAX-1 repression relief;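 active means inhibition above the mean over all tested compounds plus 3 SD, cut at about 3.6% in these data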;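 further: 0% = DAX-1 cells with DMSO and 100% = cells lacking DAX-1 with DMSO; higher inhibition means more luminescence from relief of DAX-1 repression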
hgDAF12 conf: confirmation of H. glycines DAF-12 agonists; shares compounds with hgDAF12 agonist; HEK293 GAL4-hgDAF12 luciferase reporter, agonist mode; percent of butyrate response; activation, % at 6.8 µM; 3,300 tested, 80% active; AID 743050;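 active means mean activation over triplicate wells above the hit cutoff derived from the earlier primary screen, cut at about 11% in these data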;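 further: 0% = DMSO low control and 100% = 2 mM sodium butyrate high control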
LXR ag 2: activates human LXR-beta, counter-screen for DAF-12 agonists; shares compounds with hgDAF12 agonist; HEK293 Gal4-LXR luciferase reporter, 24 h; activation, % at 6.8 µM; 3,300 tested, under 10 active;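 active means mean activation of the triplicate above a set limit carried over from the primary screen, none filed active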
Target sequence (P55055 whole entry, looked up, the tested form may be a part): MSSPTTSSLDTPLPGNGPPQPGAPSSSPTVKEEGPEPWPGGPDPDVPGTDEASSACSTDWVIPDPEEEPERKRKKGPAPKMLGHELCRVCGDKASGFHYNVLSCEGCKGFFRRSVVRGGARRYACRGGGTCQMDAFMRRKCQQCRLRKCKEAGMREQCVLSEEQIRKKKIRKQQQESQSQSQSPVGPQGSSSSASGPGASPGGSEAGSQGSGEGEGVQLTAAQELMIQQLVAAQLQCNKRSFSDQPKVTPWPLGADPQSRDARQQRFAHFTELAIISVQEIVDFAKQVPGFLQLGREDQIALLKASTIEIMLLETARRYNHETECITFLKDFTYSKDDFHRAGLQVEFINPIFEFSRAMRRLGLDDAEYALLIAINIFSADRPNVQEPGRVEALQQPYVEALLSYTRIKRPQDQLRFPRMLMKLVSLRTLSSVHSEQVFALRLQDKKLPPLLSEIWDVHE
Numbers without * were called inactive; . = no result shown.

SMILES	hgDAF12 agonist	hcDAF-12 act	DAX1 inh-1	ssDAF12 agonist	DAX1 inh-2	hgDAF12 conf	LXR ag 2
Cc1ccc(CNC(=O)NCc2ccccc2)cc1	1	0	1	-1	0	.	.
COC(=O)C1CN(Cc2cn(Cc3ccc(C)cc3)nn2)CCS(=O)(=O)N1Cc1ccc(C)cc1 (stereo not drawn)	-4	-1	.	-2	-2	.	.
O=C(N/N=C/c1c(-c2ccccc2)[nH]c2ccccc12)c1cccnc1	18*	1	0	0	-2	10	0
CCN(CC)C(=O)CSc1nnc(-c2ccccc2)o1	18*	2	1	-1	2	12*	0
CCc1ccc(-c2csc(NC(=O)Oc3ccccc3)n2)cc1	15*	1	1	0	3	6	0
CCN=c1scc(-c2ccco2)n1/N=C/c1ccc(O)cc1	5	1	0	-1	2	.	.
CCC1CCC/C1=N\NC(=O)c1ccccc1Cl (stereo not drawn)	3	0	.	0	0	.	.
N/C(=N\C(=S)Nc1ccccc1)c1ccccc1	16*	6.0*	4.7*	0	2	17*	1
Cc1cc(C(=O)NC2CCCCC2)c(C)n1-c1ccc(F)cc1	14*	5.8*	0	-1	3	12*	1
COc1ccc2cc(-c3ccccc3)c(=O)oc2c1	14*	3	2	1	2	16*	1
CCOc1ccc(OCc2cccc(C(=O)Nc3ccc(CN4CCCCC4)cc3)c2)cc1	18*	4	-3	0	1	19*	1
CC(=O)c1sc(N/N=C\c2ccc(N(C)C)cc2)nc1C	14*	3	4.5*	0	2	16*	1
C/C(=N\NC(=O)c1nn(C)cc1Br)c1cccc(NC(=O)c2ccncc2)c1	18*	5	3	0	2	3	0
COc1ccc(C(CC(=O)Nc2nccs2)n2cccc2)cc1 (stereo not drawn)	16*	3	3	0.9*	2	16*	1
O=C(/C=C/c1ccco1)Nc1sc2c(c1C(=O)O)CCC2	3	0	0	0	1	.	.
Cc1ccc(N/N=C(\C#N)C(=O)c2ccsc2)cc1	2	0	0	-1	0	.	.
COCCn1c(C)cc(C2=NNC(=Nc3ccccc3F)SC2)c1C	-16	-7	-7	-4	-4	.	.
COc1ccc(CCC(=O)NNC(=S)NCc2ccc(F)cc2)cc1	14*	-2	4	-1	-1	0	0
CCCCCCC12C(=Cc3cc(C)ccc31)c1ccccc1C(CC(=O)NCc1ccccc1)N2C(=O)OC (stereo not drawn)	-1	1	.	-1	0	.	.
Cc1ccc2nc(-c3ccc4c(c3)NC(=O)CO4)cn2c1	14*	4	3	0	4.5*	14*	1
Cc1sc2c(c1C)CN(Cc1ccncc1)CN2C(=O)c1ccco1	5	3	1	-1	1	.	.
COc1ccccc1C(=O)N1CCC2CCNC2C1 (stereo not drawn)	-2	3	.	0	-1	.	.
O=C(NN=C1CCCCC1)c1ccccc1-n1cccc1	2	0	0	-1	0	.	.
CC(=O)Oc1ccc2occ(C(=O)c3cccs3)c2c1	14*	4	0	-1	3	11*	0
Fc1cc(Cl)cc2ccc(-c3ccccc3)nc12	15*	3	.	1	2	9	0
CCOc1ccc(NC(=O)Cc2ccccc2)c([N+](=O)[O-])c1	4	0	-1	-1	-1	.	.
Cc1cccc(Cn2cc(COC(=O)NCCc3ccccc3)nn2)c1	2	-1	.	-1	0	.	.
Cc1ccc(S(=O)(=O)NC(CCCNC(=O)OCc2ccccc2)C(=O)O)cc1 (stereo not drawn)	0	0	.	-1	0	.	.
Cc1cc2nc(-c3ccc(SCC(=O)Nc4ccc(S(=O)(=O)NC5CC5)cc4)nc3)[nH]c2cc1C	16*	5.6*	0	1.2*	4.5*	17*	1
CCOC(=O)N1CCN(C(=O)C[C@H]2C[C@@]3(C(=O)OC)C(=C[C@H](C4CCCC4)O[C@@H]3C)N(Cc3cccc4ccccc34)C2=O)CC1	-3	-2	.	-1	0	.	.
